For this test, the target named is Neuropilin-1 (Homo sapiens) (UniProt O14786). Kind of test: blockers of CendR peptide binding to NRP-1 – biochemical, FP and AlphaScreen panel, dose response (AID 651650). To be noted: NRP-1 b1b2 / RPARPAR peptide binding, FP or AlphaScreen; run 1, at 100 µM (top of the series). A general note: Alpha assays give light when donor and acceptor beads are brought close together.
Neuropilin-1 (Homo sapiens), sequence (O14786 whole entry, looked up): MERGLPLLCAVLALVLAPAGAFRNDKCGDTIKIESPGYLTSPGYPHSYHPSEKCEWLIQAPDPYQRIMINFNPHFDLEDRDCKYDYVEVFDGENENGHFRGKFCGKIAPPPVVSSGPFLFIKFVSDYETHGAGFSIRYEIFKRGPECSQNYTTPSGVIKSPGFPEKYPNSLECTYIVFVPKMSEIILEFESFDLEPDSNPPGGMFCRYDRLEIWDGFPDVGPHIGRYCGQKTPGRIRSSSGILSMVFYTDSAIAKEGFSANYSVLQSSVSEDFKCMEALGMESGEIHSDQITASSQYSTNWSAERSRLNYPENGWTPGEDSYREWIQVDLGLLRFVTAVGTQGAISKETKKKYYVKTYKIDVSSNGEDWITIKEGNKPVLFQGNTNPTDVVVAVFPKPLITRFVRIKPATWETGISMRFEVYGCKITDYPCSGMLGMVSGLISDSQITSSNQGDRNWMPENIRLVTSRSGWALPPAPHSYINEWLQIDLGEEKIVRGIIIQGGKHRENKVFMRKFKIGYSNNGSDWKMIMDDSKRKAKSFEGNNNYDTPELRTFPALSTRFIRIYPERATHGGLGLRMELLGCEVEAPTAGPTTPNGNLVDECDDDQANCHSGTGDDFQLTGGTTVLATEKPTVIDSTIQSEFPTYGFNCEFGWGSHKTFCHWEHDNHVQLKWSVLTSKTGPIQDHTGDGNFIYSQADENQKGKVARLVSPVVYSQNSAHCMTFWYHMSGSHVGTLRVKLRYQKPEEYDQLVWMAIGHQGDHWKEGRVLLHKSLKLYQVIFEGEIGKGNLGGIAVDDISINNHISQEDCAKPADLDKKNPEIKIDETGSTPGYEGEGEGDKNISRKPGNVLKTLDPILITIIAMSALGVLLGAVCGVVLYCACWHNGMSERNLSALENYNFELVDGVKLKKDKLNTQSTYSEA
For orientation: inhibition means the change of the read-out against control, counted positive when it falls. Consider `CNc1nc(-c2ccc3c(c2)CCN3C(=O)c2ccccc2F)cs1`, for which the inhibition was found to be 14.5%.
Then `CCN(CC(=O)NCc1cccs1)S(=O)(=O)c1ccc(C(C)C)cc1`, with 1.66%.
For the compound `O=C(/C=C/c1ccccc1)c1ccccn1`, the inhibition was -2%.
As to `CC(=O)c1cccc(S(=O)(=O)N2CCC(C(=O)O)(c3ccccc3)CC2)c1`, the inhibition stood at 49.1%.
Then `O=S(=O)(c1ccccc1)c1nc(-c2ccc(F)cc2)oc1N1CCOCC1`, with 24.8%.
For `O=[N+]([O-])c1ccc(Nc2nc(NC3CCCCC3)nc(N3CCCC3)n2)cc1`, the inhibition is 25.6%.
Then `C=CCNC(=O)c1onc(CSc2ccc(F)c(F)c2)c1C(=O)NCC=C`, with 38.7%; and `Cc1cccc(NS(=O)(=O)c2cccs2)c1`, with 44.9%; and `CC(C)(C)OC(=O)NCc1ccc(CNC(=O)c2nc[nH]c2C(=O)N2CCN(C(=O)OC(C)(C)C)CC2)cc1`, with 16.3%.
Then `NS(=O)(=O)c1ccc(CNC(=S)NCc2ccc(F)cc2)cc1`, with 42.3%; and `CCOc1ccc(S(=O)(=O)N2CCN(C(=O)c3sccc3C)CC2)cc1`, with 101%; and `Nc1cc(S(=O)(=O)O)cc([N+](=O)[O-])c1O`, with 74.8%.
Consider `O=c1c2cn[nH]c2nc(SCc2ccccc2F)n1-c1ccc(Br)cc1`, for which the inhibition stood at 53.3%.
Then `CC(C)(C)c1nc(SCC(=O)NCc2ccco2)c2ccccc2n1`, with 44.2%.
As to `C/C(=N\N=c1/sc2ccccc2n1C)c1ccccn1`, the inhibition was found to be 23.1%.
Then `Cc1cc(NC(=O)COC(=O)c2ccc(C)c(C)c2)no1`, with 5.88%.
In the case of `CCOC(=O)c1c2ccc(OCC(=O)NN)cc2n2ccccc12`, the inhibition is -1.02%.
Then `CN(C)CCn1c(=O)n(-c2ccc(F)cc2)c(=O)c2c3c(sc21)CCCCC3`, with 77.8%.

The record behind these values is PubChem BioAssay AID651650 (Sanford-Burnham Center for Chemical Genomics, 2012).
